PubChem BioAssay

Assay: calcein-AM signal in unstimulated myeloma cells – cell-based, calcein-AM fluorescence, 48 h, PK04 Diversity Set, profiling panel (AID 1166);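 also: cells grown under basal conditions without added stimulus; test concentration not given here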
Details: RPMI8226 myeloma viability, higher = more signal

| SMILES | z-score |
| --- | --- |
| CO[C@@H]1COC(=O)CC=C[C@H](C)[C@H](OC)COC(=O)[C@H](C)NC(=O)CC=C[C@H]1C | 0.403 |
| CC(CCC(=O)OC[C@H]1O[C@H](C#Cc2ccccc2)C=C[C@@H]1Oc1ccc(C)cc1)=NO[C@H](C)c1cn([C@H](CO)Cc2ccccc2)nn1 | -3.97 |
| CCOC(=O)[C@H](Cc1ccccc1)NC(=O)CCC1CC(OC(=O)NCc2cccc3ccccc23)CC2(CCCC(COC(=O)NCC(c3ccccc3)c3ccccc3)O2)O1 (stereo not given in full) | 0.632 |
| CC(C)=CCCC(C)=CCON=C1C[C@@H](O)[C@@H](O)[C@@H]2[C@@H]3C(=O)N(C[C@@H]4CCCO4)C(=O)[C@@H]3CC[C@H]12 | -0.674 |
| COC(=O)[C@H]1O[C@@H](c2c(OC)c(OC)c(C)c(OC)c2OC)[C@H](C)[C@@H](O)[C@H]1C | 1.36 |
| COc1ccc(O[C@H]2C=C[C@@H](c3ccccc3)O[C@@H]2COC(=O)CCC(C)=NOC[C@@H](O)[C@H]2O[C@@H]3OC(C)(C)O[C@@H]3[C@H]2O)cc1 | -0.0547 |
| CCOC(=O)[C@H](CC(C)C)NC(=O)CCC1CC(OC(=O)NCCc2ccc(F)cc2)CC2(CCCC(COC(=O)NCC3CCCCC3)O2)O1 (stereo not given in full) | 0.444 |
| CC(C)=CCCC(C)=CCON=C1C[C@@H](O)[C@@H](O)[C@@H]2[C@@H]3C(=O)N(C4CCCCC4)C(=O)[C@@H]3CC[C@@H]12 | -1.36 |
| COC(=O)CC=C[C@@H](C)[C@@H](C=NOC[C@H]1O[C@H](c2ccccc2)C=C[C@@H]1Oc1ccc(OC)cc1)NS(=O)(=O)c1ccc(C)cc1 | -1.2 |
| CCc1cc2c(nc1CC)CCN(CCC(C)=NO[C@H](C)c1cn([C@@H]3COC[C@H]3O)nn1)C2 | -0.329 |
